KB-V1 MDR tox: kills drug-selected multidrug resistant KB-V1 cells | actives 3.4% (n = 400,000) | KB-V1 MDR cells viability, CellTiter-Glo, 72 h | Potency, µM (highest dose often 46.1 µM), actives largely listed as cytotoxic; note: % is set by controls: 0 for no effect and ±100 for the full control effect; nearly all actives have a fitted effect of over 60% in size
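Luminescent ATP read-out (CellTiter-Glo, 10 min) measures survival of drug-selected KB-V1 MDR cells after 72 h, 37 degrees C compound exposure. Medium: phenol-red-free DMEM, 10% FBS. Values from fitted concentration-response curves.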
HT1080 IDH1KD tx: kills HT-1080 cells with IDH1 knockdown; HT-1080 IDH1 knockdown viability, ATP luminescence, 48 h; Potency, µM (doses to about 46.1 µM), inactives show top-dose activity, negative = toxicity, actives largely listed as cytotoxic; actives 2% (n = 360,000); AID 686971;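 note: 0% = DMSO wells and -100% = cell-free medium wells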
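Knockdown cells (IDH1KD HT-1080) received compounds 2 h after plating at 750 cells/well and were kept 48 h at 37 °C in 5% FBS RPMI. A CellTiter-Glo luminescence read gave % activity for curve fitting.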
SW480 rereplic: induces DNA re-replication in SW480 colon adenocarcinoma cells. SW480 DNA re-replication, Hoechst DNA content imaging, 48 h. Potency, µM (series often up to 46.1 µM), without a hit: top-dose re-replication activation, actives largely listed as activators. actives 1.8% (n = 340,000). AID 624297; note: % of control where 0% means no effect; nearly all actives have a fitted effect of over 55% in size
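Per well, 250 cells were exposed to pinned compound for 48 hr. Nuclear DNA was visualised with Hoechst (40 min, 37 C) and total object intensity recorded by fluorescence scanning.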
MCF10A rereplic: induces DNA re-replication in MCF 10a normal breast cells | MCF 10A DNA re-replication, Hoechst nuclear intensity, 48 h | Potency, µM (series often up to 46.1 µM), for inactives: at the highest dose activity, positive = re-replication, usual class: activators | actives 2.9% (n = 350,000) | AID 624296; note: % of control where 0% means no effect; nearly all actives have a fitted effect of over 50% in size
KB-3-1 tox: kills parental KB-3-1 adenocarcinoma cells | KB-3-1 viability, CellTiter-Glo ATP luminescence, 72 h | Potency, µM (series often up to 46.1 µM), hits mostly cytotoxic | actives 1.4% (n = 400,000); note: % is set by controls: 0 for no effect and ±100 for the full control effect; nearly all actives have a fitted effect of over 60% in size
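Parental KB-3-1 viability, qHTS format: 72 h compound exposure, 37 °C; CellTiter-Glo; media-only wells and DMSO plates as controls; concentration-effect fits on corrected data.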
HT1080-NT tox: kills 2HG-producing HT-1080-NT fibrosarcoma cells; HT-1080-NT fibrosarcoma viability, CellTiter-Glo ATP luminescence, 48 h; Potency, µM (titrated, usually from 46.1 µM), inactives show at the highest dose activity, negative = less viability, usual class: cytotoxic; actives 1.6% (n = 360,000); AID 686970;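 note: NT is the 2HG producing partner of a matched IDH1 knockdown line; 0% = DMSO-treated cells and -100% = media-only wells without cells; nearly all actives have a fitted effect of over 55% in size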
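HT-1080-NT; 750 cells/well; 5% FBS RPMI; 48 h compound, 37 degrees C; CellTiter-Glo luminescence; curve fitting and curve-class assignment.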
* marks the source's active call; other numbers are inactive results. Only some compounds are listed: those with a hit (about 7.9% of all), similar ones and a draw of the others. Calls come from the whole dose curve; as a rule, active = well fitted curve in the direction sought with a large enough effect; inconclusive = small, poorly fitted or top-dose-only effect, or another doubt; inactive = no such curve, though single readings can be large; an effect the other way counts as inactive or inconclusive. Potency is the fitted concentration of half-maximal effect.

For CN(C)c1ccc(-c2nc(-c3cc4cc(Cl)ccc4oc3=O)cs2)cc1 the results were KB-V1 MDR tox inactive and KB-3-1 tox inactive.
For COc1ccc(/C=C\c2nccc3c2[nH]c2ccccc23)cc1 the results were KB-V1 MDR tox inactive and KB-3-1 tox inactive.
For O=[N+]([O-])c1cc(-c2nc(-c3ccccc3)no2)ccc1NCCc1ccccc1 the results were KB-V1 MDR tox inactive and KB-3-1 tox inactive.
For CCCOc1ccc(/C=N/Nc2cc(N3CCOCC3)ncn2)c(O)c1 the results were KB-V1 MDR tox inactive, HT1080 IDH1KD tx 3.7µM*, SW480 rereplic inconclusive, MCF10A rereplic 15%, KB-3-1 tox 12µM* and HT1080-NT tox inconclusive.
Screening COc1ccc(N2CCN(C(=O)CCc3ccc(S(=O)(=O)NC(C)(C)C)cc3)CC2)cc1 returned KB-V1 MDR tox 15µM*, HT1080 IDH1KD tx -4%, SW480 rereplic inconclusive, MCF10A rereplic -3%, KB-3-1 tox inconclusive and HT1080-NT tox -9%.
For Cc1nn(-c2nc3ccccc3[nH]2)c(=O)c2ccccc12 the results were KB-V1 MDR tox 5.8µM*, HT1080 IDH1KD tx 1.5µM*, SW480 rereplic 3%, MCF10A rereplic 30%, KB-3-1 tox 1.3µM* and HT1080-NT tox 1.5µM*.
CCOc1ccc(C(=O)c2ccc(OCC)c(N)c2)cc1N was read as KB-V1 MDR tox inactive, HT1080 IDH1KD tx -18%, SW480 rereplic inconclusive, MCF10A rereplic 18µM*, KB-3-1 tox inconclusive and HT1080-NT tox -1%.
Screening CCN(CC)c1ccc(/C=N/NC(=O)c2ccc3nc[nH]c3c2)c(O)c1 returned KB-V1 MDR tox inactive, HT1080 IDH1KD tx 2.1µM*, SW480 rereplic 21µM*, MCF10A rereplic 26%, KB-3-1 tox inconclusive and HT1080-NT tox inconclusive.
`C#CCN1[C@@H]2CCN(C2)c2cc(Br)ccc2S1(=O)=O` gave KB-V1 MDR tox inactive, HT1080 IDH1KD tx 0%, SW480 rereplic -17%, MCF10A rereplic 0%, KB-3-1 tox inactive and HT1080-NT tox 0%.
O=C(O)CCC(=O)Nc1cccc(-c2csc(-c3ccccc3)n2)c1 was read as KB-V1 MDR tox inactive, HT1080 IDH1KD tx 0%, SW480 rereplic -1%, MCF10A rereplic 2%, KB-3-1 tox inactive and HT1080-NT tox -1%.
Screening CCCOc1ccc(CCCN=C(N)N)cc1Cl returned KB-V1 MDR tox inactive, HT1080 IDH1KD tx 21µM*, SW480 rereplic 21%, MCF10A rereplic inconclusive, KB-3-1 tox 21µM* and HT1080-NT tox inconclusive.
Screening COc1ccc(N2CCN(C(=O)c3cccn4c(=O)c5ccc(Cl)cc5nc34)CC2)cc1 returned KB-V1 MDR tox inactive and KB-3-1 tox inactive.
For CCCN1CNc2c(c(=O)[nH]c(=S)n2CCc2ccc(C)cc2)C1 the results were HT1080 IDH1KD tx 16% and HT1080-NT tox 8%.
Cc1ccc(S(=O)(=O)NCc2ccc(C(=O)N3CCN(c4ccccc4)CC3)cc2)cc1 was read as KB-V1 MDR tox inactive, HT1080 IDH1KD tx inconclusive, SW480 rereplic 1%, MCF10A rereplic 15%, KB-3-1 tox inactive and HT1080-NT tox -12%.
For COc1ccccc1-c1c(C(F)(F)F)oc2cc(OS(C)(=O)=O)ccc2c1=O the results were KB-V1 MDR tox 21µM*, HT1080 IDH1KD tx -11%, SW480 rereplic -5%, MCF10A rereplic 1%, KB-3-1 tox inconclusive and HT1080-NT tox 0%.
Screening CCN1CCN(c2cc(C)c3cc(NC(=O)c4cc(Br)ccc4Cl)ccc3n2)CC1 returned KB-V1 MDR tox inconclusive and KB-3-1 tox inactive.
Screening CCCOc1nc2c(c(=O)n(C)c(=O)n2C)n1C returned KB-V1 MDR tox inactive, HT1080 IDH1KD tx 10%, SW480 rereplic -3%, MCF10A rereplic -5%, KB-3-1 tox inactive and HT1080-NT tox 17%.

Screens from PubChem.
